Measured values as given in PubChem BioAssay AID1671202 (University of Kansas High Throughput Screening Laboratory, 2021).
“And” between values parts separate entries of the source, which are not always exact repeats. Identical values can stand only once. The whole screen tested about 190,000 compounds, of which about 6,900 (3.6%) were called active. This excerpt belongs to a sample that is enriched for actives. Values without a mark were called inactive. Cut-off read from the data, not from the text of the source: active = inhibition above about 50%; inactive = the rest.

Biological target: Huntingtin (Homo sapiens) (UniProt P42858)
Assay: mutant huntingtin-calmodulin interaction inhibitors – biochemical, AlphaScreen, primary screen (AID 1671202);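 note: 0% = both proteins with DMSO and 100% = one protein alone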
Conditions: AlphaScreen His-mHTT/GST-CaM binding, luminescence; at 15 µM, active compounds read high

Huntingtin (Homo sapiens), sequence (P42858 whole entry, looked up, stated change not applied): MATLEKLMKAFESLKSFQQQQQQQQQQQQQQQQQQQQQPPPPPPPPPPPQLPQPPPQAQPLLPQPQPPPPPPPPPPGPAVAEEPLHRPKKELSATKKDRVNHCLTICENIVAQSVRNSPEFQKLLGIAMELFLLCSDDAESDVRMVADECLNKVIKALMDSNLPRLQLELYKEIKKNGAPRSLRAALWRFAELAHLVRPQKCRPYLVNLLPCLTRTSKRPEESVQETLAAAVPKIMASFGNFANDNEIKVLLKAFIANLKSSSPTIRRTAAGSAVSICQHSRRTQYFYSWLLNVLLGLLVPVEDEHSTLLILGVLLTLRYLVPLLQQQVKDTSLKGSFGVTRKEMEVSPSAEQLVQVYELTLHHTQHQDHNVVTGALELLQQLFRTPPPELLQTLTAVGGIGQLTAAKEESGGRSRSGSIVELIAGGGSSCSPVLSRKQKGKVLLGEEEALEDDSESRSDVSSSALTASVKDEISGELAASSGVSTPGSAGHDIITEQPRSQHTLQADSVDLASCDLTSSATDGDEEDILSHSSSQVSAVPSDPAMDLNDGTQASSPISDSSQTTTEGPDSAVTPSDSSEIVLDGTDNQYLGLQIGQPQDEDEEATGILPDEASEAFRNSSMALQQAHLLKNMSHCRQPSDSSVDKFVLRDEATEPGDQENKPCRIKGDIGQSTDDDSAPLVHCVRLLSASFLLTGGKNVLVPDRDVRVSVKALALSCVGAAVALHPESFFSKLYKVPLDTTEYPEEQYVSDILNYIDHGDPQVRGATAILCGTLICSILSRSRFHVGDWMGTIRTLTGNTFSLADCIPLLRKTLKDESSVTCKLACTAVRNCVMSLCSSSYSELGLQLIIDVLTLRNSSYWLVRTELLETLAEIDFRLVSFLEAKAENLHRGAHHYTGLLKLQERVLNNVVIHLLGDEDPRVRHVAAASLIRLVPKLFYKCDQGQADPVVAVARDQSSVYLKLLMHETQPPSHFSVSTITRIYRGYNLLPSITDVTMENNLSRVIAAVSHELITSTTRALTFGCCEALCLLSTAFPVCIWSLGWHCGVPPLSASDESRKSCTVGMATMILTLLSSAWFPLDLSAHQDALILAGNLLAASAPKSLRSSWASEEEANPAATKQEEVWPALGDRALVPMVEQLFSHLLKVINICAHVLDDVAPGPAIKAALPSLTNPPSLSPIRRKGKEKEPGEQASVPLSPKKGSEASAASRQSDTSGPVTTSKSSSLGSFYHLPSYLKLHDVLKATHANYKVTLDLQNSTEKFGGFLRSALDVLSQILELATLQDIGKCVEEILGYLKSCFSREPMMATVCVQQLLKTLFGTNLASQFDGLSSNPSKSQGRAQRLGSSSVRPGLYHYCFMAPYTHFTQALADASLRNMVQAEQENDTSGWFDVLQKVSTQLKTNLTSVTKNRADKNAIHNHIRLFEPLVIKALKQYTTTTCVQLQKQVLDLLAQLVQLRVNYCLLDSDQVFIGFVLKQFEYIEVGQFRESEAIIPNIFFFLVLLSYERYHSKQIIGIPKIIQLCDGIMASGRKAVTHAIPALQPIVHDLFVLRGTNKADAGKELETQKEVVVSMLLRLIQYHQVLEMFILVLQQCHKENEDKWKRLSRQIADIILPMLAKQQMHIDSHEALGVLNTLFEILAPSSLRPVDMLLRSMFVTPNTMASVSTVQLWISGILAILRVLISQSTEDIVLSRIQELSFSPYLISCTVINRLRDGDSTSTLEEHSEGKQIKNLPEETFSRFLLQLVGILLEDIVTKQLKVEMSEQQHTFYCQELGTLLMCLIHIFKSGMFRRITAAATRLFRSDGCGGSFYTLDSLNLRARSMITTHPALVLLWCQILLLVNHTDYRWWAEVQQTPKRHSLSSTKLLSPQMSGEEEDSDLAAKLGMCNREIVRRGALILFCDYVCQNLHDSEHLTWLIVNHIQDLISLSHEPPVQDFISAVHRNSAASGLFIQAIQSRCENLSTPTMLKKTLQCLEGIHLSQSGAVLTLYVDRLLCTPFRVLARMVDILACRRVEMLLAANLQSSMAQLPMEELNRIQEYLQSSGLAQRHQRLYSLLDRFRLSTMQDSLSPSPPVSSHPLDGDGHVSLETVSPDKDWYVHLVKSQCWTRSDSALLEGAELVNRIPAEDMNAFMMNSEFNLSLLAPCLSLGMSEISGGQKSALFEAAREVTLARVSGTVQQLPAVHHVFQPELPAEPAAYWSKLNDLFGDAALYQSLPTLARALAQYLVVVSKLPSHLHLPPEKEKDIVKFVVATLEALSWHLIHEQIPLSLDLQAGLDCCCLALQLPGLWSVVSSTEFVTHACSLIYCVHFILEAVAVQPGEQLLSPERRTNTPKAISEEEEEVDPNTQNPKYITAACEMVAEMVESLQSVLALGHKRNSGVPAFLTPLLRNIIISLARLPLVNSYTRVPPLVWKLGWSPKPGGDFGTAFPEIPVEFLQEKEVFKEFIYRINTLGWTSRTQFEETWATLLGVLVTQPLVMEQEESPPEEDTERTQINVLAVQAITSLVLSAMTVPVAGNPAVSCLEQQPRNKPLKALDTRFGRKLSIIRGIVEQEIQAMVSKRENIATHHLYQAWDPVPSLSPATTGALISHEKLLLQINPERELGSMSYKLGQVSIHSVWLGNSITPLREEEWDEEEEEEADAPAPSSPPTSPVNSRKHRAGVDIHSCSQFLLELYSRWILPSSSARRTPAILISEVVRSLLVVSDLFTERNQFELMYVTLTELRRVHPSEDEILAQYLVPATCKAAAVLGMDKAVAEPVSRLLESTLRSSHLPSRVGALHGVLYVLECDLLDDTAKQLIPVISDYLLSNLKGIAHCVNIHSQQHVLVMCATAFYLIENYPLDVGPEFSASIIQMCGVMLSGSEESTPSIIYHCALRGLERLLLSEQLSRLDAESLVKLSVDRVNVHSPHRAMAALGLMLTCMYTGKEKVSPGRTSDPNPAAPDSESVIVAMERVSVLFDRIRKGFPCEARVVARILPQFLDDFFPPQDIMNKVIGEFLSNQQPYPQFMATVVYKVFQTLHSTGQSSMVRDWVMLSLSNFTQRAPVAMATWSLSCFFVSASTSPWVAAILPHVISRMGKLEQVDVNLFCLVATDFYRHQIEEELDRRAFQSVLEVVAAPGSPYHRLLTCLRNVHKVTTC

| Structure (SMILES) | inhibition |
| --- | --- |
| O=C1NC(c2ccncc2)Nc2sc3c(c21)CCCC3 (stereo not given) | 16% |
| Cc1ccc(N2CC(c3nnc(NC(=O)CCc4ccccc4)o3)CC2=O)cc1 (stereo not given) | 0.32% |
| O=C(c1cccs1)N1CC(c2nc(-c3ncccn3)no2)C1 | -5.2% |
| CCCN1C(=O)COc2ccc(-c3noc(-c4ccccc4C(F)(F)F)n3)cc21 | -2.1% |
| Cc1cccc(-c2nc(CN3CCN(C(=O)C4CC4)CC3)no2)c1 | 4.1% |
| O=C(CC1CCCCC1)N1CCCC(COc2ccc(C(=O)N3CCCCC3)cc2)C1 (stereo not given) | 13.4% |
| CC(=O)Nc1ccc(N2CCCCC2)nc1 | 2.4% |
| CCN(CC)CCCNc1c(CCC#N)c(C)c(C#N)c2nc3ccccc3n12 | 4% |
| COc1ccc(C2=NN(C(=O)CCC(=O)O)C(c3ccc(F)cc3)C2)cc1OC (stereo not given) | -2.9% |
| COc1ccc(C(=O)NCCc2ccc(S(N)(=O)=O)cc2)cc1OC | 9.3% |
| Cc1ccc(C(=O)N2CCC(CCNS(=O)(=O)c3ccc(C(C)C)cc3)CC2)cc1 | 53.6% (active) |
| C=CCOC(=O)C1=C(C)NC2=C(C(=O)CC(C)(C)C2)C1c1ccc(OCC)c(OC)c1 (stereo not given) | -6.9% |
| CCOc1cccc(-c2cc(C(=O)NCCN3CCOCC3)c3ccccc3n2)c1 | 11.4% |
| CCCN1CCn2cc(C(=O)N3CCN(c4cccc(OC)c4)CC3)nc2C1 | 4.51% |
| CC(NC(=O)COc1ncccn1)c1ccccc1 (stereo not given) | -13.9% |
| Cc1nc(-c2nnc(NC(=O)c3ccnn3C)o2)cs1 | 50.2% (active) |
| Cc1ccc(NC(=O)CC2COc3ccc(Cl)cc3NC2=O)cc1Cl (stereo not given) | 92.5% (active) |
| CC(C)(C)CC(=O)N1CCN(c2nc(CN3CCCCCC3)cs2)CC1 | -9.3% |
| O=S(=O)(Nc1ccc(Cl)cc1F)c1c[nH]c2ncccc12 | 71.8% (active) |
| Cc1ccc(C)c(CNC(=O)c2cc3n(n2)CCCN(Cc2ccc(F)cc2)C3=O)c1 | 50.5% (active) |
| O=C(NCc1ccc2c(c1)OCO2)C1CCc2sc(C(=O)N3CCOCC3)cc2C1 (stereo not given) | -0.39% |
| CN(C)Cc1c(O)ccc2c1OC(=Cc1cccs1)C2=O | 1.1% |
| N#CCSc1nc2c(c(=O)n1Cc1ccccc1)C1(CCCC1)Cc1ccccc1-2 | -2.7% |
| O=C(c1ccc2nc3ccc(Cl)cc3c(=O)n2c1)N1CCN(c2cccc(Cl)c2)CC1 | 6% |

| Structure (SMILES) | inhibition |
| --- | --- |
| COc1ccc(CCNC(=S)NC2Cc3ccccc3C2)cc1OC | 6.9% |
| Cc1ccc(S(=O)(=O)NCC2CCN(C(=O)Oc3ccccc3)CC2)s1 | -6.7% |
| COc1ccc(NC(=O)N2CC3CC(NS(=O)(=O)c4cccs4)C2C3)c(OC)c1 (stereo not given) | 9.02% |
| O=C(Cc1ccccc1Cl)NCC1CCN(c2cc(-c3ccncc3)[nH]n2)CC1 | -5.18% |
| CC(C)c1ccc(C2N3CC4(C)CN2CC(C)(C3)C4O)cc1 (stereo not given) | -5% and 3.2% |
| O=C(NCc1ccco1)c1cc2nc(-c3ccc(Cl)cc3)cc(C(F)(F)F)n2n1 | -2% |
| CN(C)c1ccc(C2Nc3ccccc3NC3=C2C(=O)CC(c2ccc(Cl)cc2)C3)cc1 (stereo not given) | 63% (active) |
| CCS(=O)(=O)NCc1nnnn1-c1ccc(F)c(F)c1 | -8.6% |
| N#C/C(=C\c1ccc(F)cc1)c1nc(-c2cc3ccccc3oc2=O)cs1 | -8% |
| Cc1cc(C)c(S(=O)(=O)N2CCCC2C(=O)NCCc2csc(C)n2)c(C)c1 (stereo not given) | -2.4% |
| COc1ccc(N2CCN(C(=O)CSCc3ccccc3)CC2)cc1 | 20.7% |
| O=S(=O)(NCCc1ccc(F)cc1)c1ccc(F)cc1 | -3.6% |
| CCN(CC)c1ncc2c(n1)CCC(C(=O)N(C)c1ccc(C)c(C)c1)C2 (stereo not given) | 25.8% |
| O=c1[nH]c(SCc2ccccc2)nnc1-c1ccccc1 | -3% |
| O=C(Nc1ccc(F)cc1F)N1CCc2nc[nH]c2C1 | -5.8% |
| Cc1ccc(NC(=O)c2ccc(Cl)c(Cl)c2)nc1 | -13.9% and -7% |
| O=C(Nc1c2c(nn1-c1ccc(Cl)cc1)CSC2)c1cccc(Br)c1 | 50% (active) |
| Cc1cccc(CNC(=O)c2cc(C(C)C)n3nccc3n2)c1 | -134% |
| Cc1ccccc1COc1cccc(/C=C2\C(=O)NN(c3ccccc3)C2=O)c1 | 7% |
| CC1=C(C(=O)Nc2ccc(Br)cn2)C(c2cccnc2)C2=C(CCCC2=O)N1 (stereo not given) | 1% |
| C=CCN(C(C)=O)c1nc(C)c(Cl)c(OC)n1 | -2% |
| CCCc1cc(C2CCCN2Cc2cn[nH]c2-c2cccc(OC)c2)no1 (stereo not given) | -7.21% |
| COc1ccc(CNC(=O)CN(c2ccc(I)cc2)S(C)(=O)=O)cc1 | -4.2% |
| Cc1ccc2c(c1)C(c1ccc(F)cc1)N(C(=O)c1c(F)cccc1Cl)CC(=O)N2 (stereo not given) | 22% |

| Structure (SMILES) | inhibition |
| --- | --- |
| CCN(CC)C(=O)CSc1nnc(NC(C)=O)s1 | -5.1% |
| COc1ccc(N2C(=O)CC(Nc3ccc(OC(F)(F)F)cc3)C2=O)cc1 (stereo not given) | -4% |
| COCC(=O)N1CCCC(c2ccnc(-c3ccccc3)n2)C1 (stereo not given) | -3.3% |
| Cc1cccc(OCC(=O)N2CCCC(OCc3nc(C)no3)C2)c1 (stereo not given) | -7.37% |
| COc1cc(C(=O)N2CCC(CC(=O)NC3CCCC3)CC2)cc(OC)c1OC | -1.18% |
| CCN(CC)CCNC(=O)C1CCN(c2nnc3ccccn23)CC1 | 5.6% |
| O=C1CC(c2ccc(Cl)cc2)CC2=C1C(c1ccsc1)Nc1ccccc1N2 (stereo not given) | 4% |
| C=CCn1c(-c2ccc(Cl)cc2)csc1=Nc1c(C)n(C)n(-c2ccccc2)c1=O | 66% (active) |
| O=C(CN1C(=O)C(c2ccccc2)=NC12CCCCC2)Nc1ccc(Cl)cc1 | 50.9% (active) |
| Cc1nc2c(C(=O)NC3CCCC3)cnn2c(C)c1Cc1cccc(Cl)c1 | 79% (active) |
| O=C(NCCc1ccccc1)c1ccc(I)cc1 | -3% |
| O=C1C[C@H]2C=CCc3cccc(c32)CN1Cc1ccccc1 | 100% (active) |
| CCOC(=O)c1ccc(OCC2c3cc(OC)c(OC)cc3CCN2C(=O)c2ccccc2OC)cc1 (stereo not given) | 34.4% |
| COc1ccccc1-c1nc(C2CCN(C(=O)C3COc4ccccc4O3)CC2)no1 (stereo not given) | 34.9% |
| O=C(NCc1ccccc1Cl)c1cnn2c3c(cnc12)CCCCCC3 | -7% |
| CN1CCC(NC(=O)C2CCN(c3nc4ccc(-c5ccsc5)nc4s3)CC2)CC1 | 70.8% (active) |
| Cc1ccc(-c2csc(NC(=O)c3ccc([N+](=O)[O-])cc3)n2)c(C)c1 | 10.4% |
| COc1ccc(C2CC(C(F)(F)F)n3ncc(C(=O)NC45CC6CC(CC(C6)C4)C5)c3N2)cc1 (stereo not given) | 6% |
| C=CCN(CC=C)S(=O)(=O)c1ccc(C(=O)Nc2nnc(-c3ccc(F)cc3)o2)cc1 | 6% |
| Clc1ccc(-n2ncc3c(N4CCC5(CC4)OCCO5)ncnc32)cc1 | 7% |
| COc1ccc(-c2ccc3nc(N4CCC(C(N)=O)CC4)sc3n2)cc1 | 27% |
| CCN(CC)S(=O)(=O)N1CCC(C(=O)NCc2cccnc2)CC1 | -11% |
| CCC(Sc1nnnn1-c1ccccc1)C(=O)Nc1nnc(C(C)C)s1 (stereo not given) | 6.4% |
| CN(C)C(=O)CSc1nnc(N)s1 | -4.07% |

| Structure (SMILES) | inhibition |
| --- | --- |
| CCOc1cc(/C=C2\C(=O)ON=C2C)cc(Br)c1OCc1ccccc1F | 51% (active) |
| Cc1ccc(C(NC(=O)Cc2ccccc2)c2ccc3cccnc3c2O)cc1 (stereo not given) | 100% (active) |
| O=c1[nH]c2c(c(=O)[nH]1)C(c1cc([N+](=O)[O-])ccc1N1CCOCC1)O2 (stereo not given) | 3% |
| COc1ccc(Br)cc1C(=O)Nc1cc2cccc([N+](=O)[O-])c2oc1=O | -7% |
| C#CCOc1ccc(/C=C2\NC(=O)N(CC(=O)Nc3cccc(C)c3)C2=O)cc1OC | 3% |
| O=C(Nc1ccccc1)N1CCN(Cc2ccccc2)CC1 | -7.6% |
| Cc1ccc(C)c(N=c2oc3ccccc3cc2C(=O)Nc2nccs2)c1 | -4% |
| CSCCC(NS(=O)(=O)c1cccs1)C(=O)O (stereo not given) | -3.2% |
| N#Cc1cccc(S(=O)(=O)NCCC2CCN(C(=O)c3ccccc3)CC2)c1 | 34.6% |
| COc1ccc([C@H]2C[C@@H](n3cc(COC(=O)c4ccccc4)nn3)[C@H](O)CN2C(=O)c2cccs2)cc1 | 23.6% |
| CCc1ccccc1NC(=O)NCCNc1cc(-n2nc(C)cc2C)nc(C)n1 | -5.7% |
| COc1ccc(O)c(C(=O)CC(=O)c2cccc(F)c2)c1 | 58.1% (active) |
| CN(C(=O)c1ccccn1)C1(C(=O)NC2CCCC2)CCCCC1 | -4% |
| CC1(C)CC(=O)C2=C(C1)Nc1ccc3ncccc3c1C2c1ccccc1C(F)(F)F (stereo not given) | 4% |
| CC(=O)Nc1ccc(C(=O)N2CCN(c3cccc(Cl)c3)CC2)cc1 | 83.1% (active) |
| COc1cccc(C2CC(=O)C3=C(C2)Nc2ccccc2NC3c2cccc(F)c2)c1 (stereo not given) | 25% |
| Cc1ccc(CNC(=O)c2cccc(N3CCNC(c4ccccc4)C3)n2)cc1 (stereo not given) | 57.7% (active) |
| COC(=O)c1ccc(CN2CCCC2c2cc(C)on2)cc1 (stereo not given) | 1.57% |
| O=C(/C=C/c1ccc(Cl)cc1)Nc1cc2ccccc2oc1=O | 0% |
| O=C(c1cccs1)N1CCN(C2=NN=C(c3ccccc3)CS2)CC1 | 86.5% (active) |
| CCOC(=O)CCNC(=O)N1CCn2cccc2C1c1ccc(Cl)cc1 (stereo not given) | 82.4% (active) |
| O=C(c1cnccn1)N1CCCC2(C1)Nc1ccccc1NC2=NCc1ccccc1 (stereo not given) | 25.6% |
| CCN(Cc1ccccc1)C(=O)c1sc2ccccc2c1Cl | -67.9% |
